Compound activity deposited in PubChem BioAssay by National Center for Advancing Translational Sciences (NCATS).
KDM5B inh = KDM5B demethylase inhibition. KDM5B demethylase, FDH-coupled NADH fluorescence (FDH is formaldehyde dehydrogenase). Potency, µM (highest dose often 57.7 µM), usual class: inhibitors. 220,000 tested, 2.6% active. AID 1347165; active means well fitted inhibition curve with a large enough effect; further: nearly all actives have a fitted effect of over 70% in size
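Here, H3K4me3 peptide (12.5 µM in substrate mix) is demethylated by KDM5BΔAP, 200 nM final, after 10 min compound exposure. Formaldehyde product is coupled through FDH (0.25 U/mL in mix) to NADH fluorescence; 30-min ΔRFU feeds dose-response curves.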
Each line names hits and unclear results; the compound was inactive in the other large screens; ! = not confirmed by another sample. Shown is part of a subset that was picked to be rich in hits.

CCCOc1nccnc1NC1CCN(C(=O)c2ccsc2)CC1	KDM5B inh 28µM
Cc1nn2c(c1-c1ccccc1Oc1ccccc1)N(CC1CC1)CCC2	KDM5B inh 31.6µM
Cc1ccc(NC(=O)CNc2nc(Nc3ccccc3)nc(Nc3ccccc3)n2)cc1C	none
c1cnc2nc(-c3ccsc3)[nH]c2c1	KDM5B inh 32µM!
Cc1ccc(-c2cc3c(ccn3Cc3cccnc3)c(C3=CCOCC3)n2)cn1	KDM5B inh 35.5µM
COc1ccc2[nH]c3c(c2c1)CCNC31CCN(C(=O)c2ccc(C)nc2)CC1	none
COc1ccc(-c2nc(-c3c(C)noc3C)cc3c2cc(C)n3CCN(C)C)cc1OC	none
Cc1oc(-c2ccccc2)nc1CC(=O)Nc1ncccc1O	none
Cc1ccccc1CN1Cc2nc(-c3cncnc3)ccc2OCC1=O	none
CCN(C(=O)Cn1cccc1-c1nc(-c2ccc(OC)c(F)c2)no1)c1cccc(C)c1	KDM5B inh 28.2µM
CC(NC(=O)CSc1nnc(-c2nn(Cc3ccccc3)c(=O)c3ccccc23)o1)c1ccccc1 (centres undefined)	none
NC(=O)[C@H](CC1CCCCC1)NC(=O)[C@@H]1CN(S(=O)(=O)c2ccccc2)CCN1C(=O)c1cccs1	none
COc1ccccc1NC(=O)C(C)Sc1nc2ccccc2nc1C (centres undefined)	none
Cc1ccc(CN2CCCN(c3ccc(C(=O)NCc4ccc5c(c4)OCO5)cc3)C2=O)cc1	none
CCCN(Cc1nnc(-c2ccccc2Cl)o1)C(=O)c1ccc(C#N)cc1	none
COc1ccc(C)cc1-n1cnc2cc(C(=O)NC3CCCC3)ccc21	none
COc1ccc(S(=O)(=O)N2C[C@@H]3C[C@H](C2)c2ccc(NS(=O)(=O)c4cccc(F)c4)c(=O)n2C3)cc1	none
COc1ccc(NC(=O)c2cccs2)cn1	none
COc1c(F)cccc1C(=O)N1CCc2onc(-c3ccccc3F)c2C1	none
CN1C(=O)c2cccn2CC1CNC(=O)c1cc(CN2CCOCC2)on1 (centres undefined)	none
O=C(NCc1ccco1)N1CCc2n[nH]c(=O)n2CC1	none
COc1ccccc1C(=O)NC1CCN(c2cc(C(F)(F)F)ncn2)CC1	none
CN(C)C(=O)C1CCC(C)(C(=O)O)C1(C)CI (centres undefined)	none
O=C(NC1CC1)c1nc(-c2ccc(Cl)cc2Cl)c2ccccn12	KDM5B inh 28µM
COCCNc1nc2cc(-c3nc(-c4cccnn4)no3)ccc2n1C	none
Cc1noc(C)c1-c1cn(C)c(=O)n2cc(COc3ccc(Cl)cc3)nc12	none
C/C(=N\NC(=S)Nc1ccc(C)cc1)c1ccc([N+](=O)[O-])cc1	none
Cc1cn2nc(C(=O)Nc3ccc(N(C)C)cc3)cc2c(N2CCSCC2)n1	none
CC(=O)Nc1ccc(NC(=O)C2CCCN2c2ncnc3ccccc23)cc1 (centres undefined)	none
Cc1ccc(NC(=O)c2sc(-n3nc(C)c(Cl)c3C)nc2C)c(C)c1	none
c1ccc(CNc2ncc(-c3ccc(N4CCOCC4)cc3)c3c2OCC3)cc1	KDM5B inh 40µM
CC(C)(C)OC(=O)C(C)(C(=O)OC(C)(C)C)c1nc(C(C)(C(=O)OC(C)(C)C)C(=O)OC(C)(C)C)nc(C(C)(C(=O)OC(C)(C)C)C(=O)OC(C)(C)C)n1	none
Cc1ccc2c(CN3CCN(c4cccc(Cl)c4)CC3)cc(=O)oc2c1	none
CCN1CCN(c2c([N+](=O)[O-])cnc3ccc(Br)cc23)CC1	none
COc1ccc(C(=O)COC(=O)c2cc(Cl)ccc2Cl)c(OC)c1	none
O=C(Nc1cccc(F)c1)c1ccc2c(c1)CCC2	none
COc1ccccc1/C=C(\C#N)c1nc2ccccc2[nH]1	none
CC(C)(C)c1cc(NC(=O)CS(=O)(=O)c2ccc(F)cc2)on1	none
CCc1noc(C)c1C(=O)Nc1ccc(C(C)C)cc1	none
CCOc1ccc2c(c1)cc(C(=O)Nc1cc(C)ccc1F)n2C	none
COC1C(=O)N(c2cccc(F)c2)C12CCN(C(=O)c1ccncc1)CC2 (centres undefined)	none
CCCN1CCN(CCNC(=O)c2cn3ccnc(-c4ccc(OC)cc4)c3n2)CC1	KDM5B inh 20µM
Cc1cc(C(F)(F)F)nc(CNC(=O)c2ccc3cccc(F)c3n2)n1	KDM5B inh 22µM
O=C(NCc1ccccc1)N1Cc2[nH]cnc2C[C@H]1c1nc(-c2ccc3c(c2)OCO3)no1	none
Cc1nn(C)c2nc(NCCC(=O)N3CCCC3)sc12	none
N#Cc1ccc(N2CCN(C(=O)CNC(N)=O)CC2=O)cc1	none
O=C(NCc1ccncc1)c1cc(-c2ccccc2Cl)nc2ccccc12	none
C[N+]1(C)CC2CCC(Cl)=C(Cl)C2C1 (centres undefined)	none
O=C(c1ccccc1)N1CCN(C(=O)c2ccc3c(c2)OCO3)CC1	none
